# Only a selection was taken, and hits are over-represented in it overall.
# HT1080 IDH1KD tx = toxicity to HT-1080 IDH1 knockdown cells (counter line) | HT-1080 IDH1 knockdown viability, ATP luminescence, 48 h | Potency, µM (doses to about 46.1 µM), for inactives: top-dose activity, negative = toxicity, hits mostly cytotoxic | 2% of 360,000 active;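 note: potency is the fitted concentration of half-maximal effect; 0% = DMSO wells and -100% = cell-free medium wells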
#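 After a 2 h attachment period, IDH1KD HT-1080 cells took pin-transferred compound for 48 h at 37 °C; ATP-based luminescence after 10 min room-temperature reagent incubation reported viability.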
# 12-LOX inh = blocks human arachidonate 12S-lipoxygenase; 1.1% of 580,000 active; purified 12hLO, xylenol orange hydroperoxide absorbance; P18054; Potency, µM (doses to about 108 µM), inactives show at the highest dose activity change, negative = inhibition, actives largely listed as inhibitors; note: potency is the fitted concentration of half-maximal effect
# Target sequence (P18054 whole entry, looked up): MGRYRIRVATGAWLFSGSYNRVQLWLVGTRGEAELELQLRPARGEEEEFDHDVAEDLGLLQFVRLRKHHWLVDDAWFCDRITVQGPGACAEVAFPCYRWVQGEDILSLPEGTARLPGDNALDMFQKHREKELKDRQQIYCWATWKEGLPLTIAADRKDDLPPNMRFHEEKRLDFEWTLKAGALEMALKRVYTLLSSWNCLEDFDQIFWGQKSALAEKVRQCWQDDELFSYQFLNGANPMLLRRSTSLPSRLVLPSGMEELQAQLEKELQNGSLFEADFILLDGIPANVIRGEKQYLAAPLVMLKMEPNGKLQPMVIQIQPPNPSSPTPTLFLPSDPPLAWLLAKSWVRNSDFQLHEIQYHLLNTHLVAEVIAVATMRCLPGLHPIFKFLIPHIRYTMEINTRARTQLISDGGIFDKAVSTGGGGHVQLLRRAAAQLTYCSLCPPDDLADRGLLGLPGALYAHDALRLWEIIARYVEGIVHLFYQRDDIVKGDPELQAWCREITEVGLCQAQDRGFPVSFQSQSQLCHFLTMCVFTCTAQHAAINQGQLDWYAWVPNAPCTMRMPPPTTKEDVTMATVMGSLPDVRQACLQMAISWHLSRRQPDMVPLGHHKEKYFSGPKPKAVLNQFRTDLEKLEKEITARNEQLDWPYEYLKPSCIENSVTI
#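 Purified human 12hLO (150 nM final) in 25 mM Hepes, 0.01% Triton X-100, pH 7.0 was preincubated 15 min at room temperature with compound. Then 40 uM arachidonic acid was added, 30 min. Hydroperoxide was read by Fe-XO absorbance ratio 573/405 nm.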
# HT1080-NT tox = kills 2HG-producing HT-1080-NT fibrosarcoma cells. AID 686970. 1.6% of 360,000 active. HT-1080-NT fibrosarcoma viability, CellTiter-Glo ATP luminescence, 48 h. Potency, µM (highest dose often 46.1 µM), without a hit: at the highest dose activity, negative = less viability, most hits filed as cytotoxic;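 note: NT is the 2HG producing partner of a matched IDH1 knockdown line; potency is the fitted concentration of half-maximal effect; 0% = DMSO-treated cells and -100% = media-only wells without cells; nearly all actives have a fitted effect of over 55% in size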
#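 Luminescent CellTiter-Glo readout after 48 hours of compound exposure at 37 degrees C defined viability of HT-1080-NT cells. Activity was normalized to DMSO wells and cell-free media wells; concentration-response curves were fitted and assigned curve classes.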
# DT40 TDP1 no CPT = qHTS for Inhibitors of human tyrosyl-DNA phosphodiesterase 1 (TDP1): qHTS in cells in absence of CPT | AID 686978, 2013 | DT40 Tdp1-/- hTDP1 cells, no CPT, ATP luminescence, 48 h | Potency, µM (highest dose often 46.2 µM), for inactives: at the top dose activity change, negative = growth inhibition, usual class: inhibitors | 15% of 420,000 active; note: potency is the fitted concentration of half-maximal effect; nearly all actives have a fitted effect of over 55% in size
#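 A cellular qHTS used chicken DT40 cells lacking endogenous Tdp1 but carrying stably transfected human TDP1. Compounds were applied without camptothecin, and cell growth kinetics were judged by ATP-dependent luminescence after ≥48 hr.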
# TDP1 cell CPT = DT40-hTDP1 cell growth loss with CPT | chicken DT40 Tdp1-/-;hTDP1 cells + 20 nM CPT, ATP luminescence, 48 h | Potency, µM (titrated, usually from 46.2 µM), for inactives: at the top dose activity change, negative = growth inhibition, actives largely listed as inhibitors | AID 686979 | 12% of 420,000 active; note: potency is the fitted concentration of half-maximal effect; nearly all actives have a fitted effect of over 55% in size
#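 Chicken DT40 Tdp1-/- cells complemented with human TDP1, 400 cells/well, exposed to compounds plus 20 nM camptothecin for at least 48 h at 37 C; viability read as ATP content by CellTiter-Glo luminescence.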
# IL1B secr inh = inflammasome signaling inhibition, IL-1 beta readout | THP-1 LPS/ATP IL-1B secretion, AlphaLISA, 16 h; hits give low values | activity change, % at 57.5 µM | 4.7% of 360,000 active | AID 743279; in the data active = activity change below about -50%; inconclusive = mostly about -30% to -49%
#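 THP-1 cells pretreated 1 hr with compounds (up to 57.5 uM final), then stimulated with LPS (250 ng/mL final) plus ATP (1.25 mM final); secreted IL-1B measured by AlphaLISA after 16 hr, decreased signal indicating inhibition.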
# * marks the source's active call; other numbers are inactive results; ? = inconclusive; / = not tested or not shown; [ ] = remark or other dose. Unless noted, calls come from the whole dose curve; as a rule, active = well fitted curve in the direction sought with a large enough effect; inconclusive = small, poorly fitted or top-dose-only effect, or another doubt; inactive = no such curve, though single readings can be large; an effect the other way counts as inactive or inconclusive. Unless noted, % is set by controls: 0 for no effect and ±100 for the full control effect.
SMILES,HT1080 IDH1KD tx,12-LOX inh,HT1080-NT tox,DT40 TDP1 no CPT,TDP1 cell CPT,IL1B secr inh
COc1ccccc1CNC(=O)c1cccc(S(=O)(=O)N(C)c2ccccc2)c1,1%,208%,-7%,?,26µM*,-5
CN1c2cc(C(=O)NCc3ccc(F)cc3Cl)ccc2C(=O)N2CCCCC21 (centres undefined),/,8%,/,/,/,/
CCC(C)NC(=O)c1cc(-c2ccccc2)nc2ccccc12 (centres undefined),/,30%,/,/,/,/
O=C(Nc1ccc(C(F)(F)F)cc1)C1(c2cccs2)CCOCC1,/,?,/,23µM*,?,/
CC1=C(C(=O)OCc2ccccc2)C(c2ccc(N(C)C)cc2)NC(=O)N1 (centres undefined),-8%,-12%,-19%,-23%,-23%,-60*
CCOC(=O)c1cc2sccc2n1CC(=O)N1CCc2ccccc21,?,-25%,-22%,12µM*,4.6µM*,-4
COc1cccc(C2CC(=O)N(c3cccc(C(F)(F)F)c3)C3=C2C(=O)OC3)c1OC (centres undefined),/,-1%,/,/,/,/
O=C(NCc1ccccc1S(=O)(=O)N1CCOCC1)c1cccc(Br)c1,/,4%,/,/,/,/
CCc1ccc2c(c1)c(=O)c(C(=O)c1ccccc1)cn2CC(=O)Nc1ccc(C)c(Cl)c1,/,?,/,12µM*,21µM*,/
Cc1cccc(COC[C@H](CC(C)C)N2CCN(C(=O)c3ccc(C(F)(F)F)cc3)CCC2=O)c1,?,-5%,-24%,16µM*,?,?
COc1cccc(Nc2cc(C)c3ccccc3n2)c1,?,0%,-23%,?,-10%,-55*
CN(CCc1ccccc1)C(=O)c1ccc(NC(=O)Cc2ccc(NC(=O)C3CCCN(C(=O)C4CCC4)C3)cc2)cc1 (centres undefined),-24%,0%,-8%,13µM*,13µM*,-4
Cc1onc(-c2ccccc2Cl)c1C(=O)Nc1cccc(-c2cn3cccnc3n2)c1,-23%,/,-1%,16µM*,?,0
COc1ccc(C2C(C#N)=C(N)N(c3cccnc3)C3=C2C(=O)CCC3)cc1Cn1cc([N+](=O)[O-])cn1 (centres undefined),-14%,-7%,?,-23%,-17%,-12
O=C(N=Nc1c(O)[nH]c2ccccc12)c1ccc(CN2CCOCC2)cc1,3%,-3%,1%,?,-27%,-21
Cc1ccccc1C(=O)N(CC(=O)Nc1sc(C)c(C)c1C(N)=O)C1CCCC1,-1%,-20%,-26%,15µM*,?,6
Cc1noc2nc(-c3ccccc3F)cc(C(=O)NCc3ccccc3F)c12,/,5%,/,/,/,/
S=C1NC2=C(CCC/C2=C\c2ccc(Cl)cc2)C(c2ccc(Cl)cc2)N1 (centres undefined),-23%,25µM*,?,23µM*,?,-26
Cc1c(Cl)cccc1NC(=O)CCS(=O)(=O)c1cccc2nsnc12,/,-20%,/,?,15µM*,/
CCCCNCc1ccco1,/,2%,/,/,/,/
CCCc1c(C)nc2ccc(Cl)cc2c1-c1ccccc1,/,1.8µM*,/,/,/,/
Fc1ccc2nc(N3CCCC3)sc2c1,5%,20%,2%,3%,7%,28

# Screening data deposited in PubChem BioAssay by National Center for Advancing Translational Sciences (NCATS).
